SMILES strings stand for the structures.

Here are results for seven molecules from ChEMBL document CHEMBL2218924, “A broad activity screen in support of a chemogenomic map for kinase signalling research and drug discovery” (Biochem J, 2013).

The target in assay [1] is Mitogen-activated protein kinase 11 (Homo sapiens) (UniProt Q15759). Conditions: at 1 µM.
Assay [2] shares this target. Particulars: at 10 µM.
Assay [3] has as its target T1, Mitogen-activated protein kinase 13 (Homo sapiens) (UniProt O15264).
T1 sequence (whole entry): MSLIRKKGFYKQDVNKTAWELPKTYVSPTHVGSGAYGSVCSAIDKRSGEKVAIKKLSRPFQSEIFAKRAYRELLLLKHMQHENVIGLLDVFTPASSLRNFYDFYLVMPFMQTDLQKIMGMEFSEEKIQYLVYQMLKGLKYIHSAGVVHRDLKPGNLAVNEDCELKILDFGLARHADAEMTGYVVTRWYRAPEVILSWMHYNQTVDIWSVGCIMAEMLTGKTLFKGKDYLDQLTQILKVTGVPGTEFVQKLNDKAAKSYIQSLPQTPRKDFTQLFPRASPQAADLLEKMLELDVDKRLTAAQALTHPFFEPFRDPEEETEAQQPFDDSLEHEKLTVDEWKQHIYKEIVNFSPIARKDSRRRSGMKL
Conditions: at 1 µM.

The target in assay [4] is T1, Mitogen-activated protein kinase 13 (Homo sapiens). Conditions: at 10 µM.
Assay [5] concerns the target T2, Serine/threonine-protein kinase Sgk1 (Homo sapiens) (UniProt O00141).
T2 sequence (whole entry): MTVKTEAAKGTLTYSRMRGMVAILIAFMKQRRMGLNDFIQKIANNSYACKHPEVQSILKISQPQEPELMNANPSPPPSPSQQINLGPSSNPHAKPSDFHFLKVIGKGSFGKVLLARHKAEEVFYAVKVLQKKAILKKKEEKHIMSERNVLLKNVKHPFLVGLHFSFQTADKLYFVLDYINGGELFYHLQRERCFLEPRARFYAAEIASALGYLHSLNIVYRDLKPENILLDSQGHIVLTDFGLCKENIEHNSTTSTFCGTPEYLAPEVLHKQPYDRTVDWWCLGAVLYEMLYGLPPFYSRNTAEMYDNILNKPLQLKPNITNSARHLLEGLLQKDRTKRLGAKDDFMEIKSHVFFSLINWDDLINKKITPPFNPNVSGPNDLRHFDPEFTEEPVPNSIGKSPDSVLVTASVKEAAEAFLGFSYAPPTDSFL
Particulars: at 1 µM.

Assay [6] addresses T2, Serine/threonine-protein kinase Sgk1 (Homo sapiens). Particulars: at 10 µM.
Assay [7] deals with T3, Serine/threonine-protein kinase Sgk2 (Homo sapiens) (UniProt Q9HBY8).
T3 sequence (whole entry): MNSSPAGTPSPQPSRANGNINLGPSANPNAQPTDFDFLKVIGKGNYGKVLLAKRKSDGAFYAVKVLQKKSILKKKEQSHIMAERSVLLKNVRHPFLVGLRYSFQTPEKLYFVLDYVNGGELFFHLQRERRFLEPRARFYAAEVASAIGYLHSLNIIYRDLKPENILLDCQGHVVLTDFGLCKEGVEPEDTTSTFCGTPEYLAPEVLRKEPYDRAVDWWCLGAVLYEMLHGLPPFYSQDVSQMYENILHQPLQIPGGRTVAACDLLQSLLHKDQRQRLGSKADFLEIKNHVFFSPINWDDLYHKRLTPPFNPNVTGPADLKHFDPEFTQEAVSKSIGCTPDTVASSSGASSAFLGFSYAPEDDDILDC
Conditions: at 1 µM.

The target of assay [8] is T3, Serine/threonine-protein kinase Sgk2 (Homo sapiens). Particulars: at 10 µM.
In assay [9] the target is T4, Serine/threonine-protein kinase Sgk3 (Homo sapiens) (UniProt Q96BR1).
T4 sequence (whole entry): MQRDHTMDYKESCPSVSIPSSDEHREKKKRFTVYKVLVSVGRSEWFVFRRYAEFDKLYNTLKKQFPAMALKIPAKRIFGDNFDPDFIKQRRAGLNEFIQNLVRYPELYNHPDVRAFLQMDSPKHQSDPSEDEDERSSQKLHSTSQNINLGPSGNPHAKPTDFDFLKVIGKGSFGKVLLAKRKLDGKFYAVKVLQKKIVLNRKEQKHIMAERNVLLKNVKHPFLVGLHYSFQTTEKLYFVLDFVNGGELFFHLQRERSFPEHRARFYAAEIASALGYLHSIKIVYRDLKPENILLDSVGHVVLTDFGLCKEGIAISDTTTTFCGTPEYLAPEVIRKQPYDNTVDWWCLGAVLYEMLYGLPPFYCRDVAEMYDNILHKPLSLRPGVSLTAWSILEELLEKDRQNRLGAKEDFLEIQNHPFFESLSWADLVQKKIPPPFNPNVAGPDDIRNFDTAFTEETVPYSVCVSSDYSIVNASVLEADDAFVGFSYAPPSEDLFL
Particulars: at 10 µM.

Assay [10] has as its target Serine/threonine-protein kinase SIK1 (Homo sapiens) (UniProt P57059). Particulars: at 1 µM.
Assay [11] has the same target. Conditions: at 10 µM.
Assay [12] addresses SRSF protein kinase 1 (Homo sapiens) (UniProt Q96SB4). Conditions: at 1 µM.
The target is the same in assay [13]. Conditions: at 10 µM.
In assay [14] the target is SRSF protein kinase 2 (Homo sapiens) (UniProt P78362). Particulars: at 1 µM.
SRSF protein kinase 2 (Homo sapiens), sequence (P78362 whole entry, looked up): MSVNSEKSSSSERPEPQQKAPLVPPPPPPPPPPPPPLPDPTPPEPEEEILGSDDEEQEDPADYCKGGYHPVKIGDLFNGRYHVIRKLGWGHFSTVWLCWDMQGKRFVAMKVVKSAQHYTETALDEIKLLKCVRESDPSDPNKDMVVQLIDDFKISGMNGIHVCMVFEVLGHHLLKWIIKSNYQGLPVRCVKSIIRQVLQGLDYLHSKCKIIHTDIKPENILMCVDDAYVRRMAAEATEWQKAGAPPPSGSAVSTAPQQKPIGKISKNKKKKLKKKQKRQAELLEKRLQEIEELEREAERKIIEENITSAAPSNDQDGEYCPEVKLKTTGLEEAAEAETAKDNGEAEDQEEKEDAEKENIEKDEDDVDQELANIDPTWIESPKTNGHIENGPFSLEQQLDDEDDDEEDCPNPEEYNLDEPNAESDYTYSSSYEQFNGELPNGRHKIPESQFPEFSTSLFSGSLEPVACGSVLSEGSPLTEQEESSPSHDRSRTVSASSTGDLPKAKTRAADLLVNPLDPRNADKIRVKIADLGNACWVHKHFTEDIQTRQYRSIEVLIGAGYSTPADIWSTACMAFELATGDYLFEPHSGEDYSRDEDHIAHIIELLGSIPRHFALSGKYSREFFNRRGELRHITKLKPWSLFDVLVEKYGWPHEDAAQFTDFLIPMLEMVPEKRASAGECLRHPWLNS
For assay [15] the target is unchanged. Conditions: at 10 µM.
Assay [16] concerns the target Serine/threonine-protein kinase 33 (Homo sapiens) (UniProt Q9BYT3). Particulars: at 1 µM.
Assay [17] has the same target. Particulars: at 10 µM.
In assay [18] the target is Serine/threonine-protein kinase PLK2 (Homo sapiens) (UniProt Q9NYY3). Particulars: at 1 µM.
Serine/threonine-protein kinase PLK2 (Homo sapiens), sequence (Q9NYY3 whole entry, looked up): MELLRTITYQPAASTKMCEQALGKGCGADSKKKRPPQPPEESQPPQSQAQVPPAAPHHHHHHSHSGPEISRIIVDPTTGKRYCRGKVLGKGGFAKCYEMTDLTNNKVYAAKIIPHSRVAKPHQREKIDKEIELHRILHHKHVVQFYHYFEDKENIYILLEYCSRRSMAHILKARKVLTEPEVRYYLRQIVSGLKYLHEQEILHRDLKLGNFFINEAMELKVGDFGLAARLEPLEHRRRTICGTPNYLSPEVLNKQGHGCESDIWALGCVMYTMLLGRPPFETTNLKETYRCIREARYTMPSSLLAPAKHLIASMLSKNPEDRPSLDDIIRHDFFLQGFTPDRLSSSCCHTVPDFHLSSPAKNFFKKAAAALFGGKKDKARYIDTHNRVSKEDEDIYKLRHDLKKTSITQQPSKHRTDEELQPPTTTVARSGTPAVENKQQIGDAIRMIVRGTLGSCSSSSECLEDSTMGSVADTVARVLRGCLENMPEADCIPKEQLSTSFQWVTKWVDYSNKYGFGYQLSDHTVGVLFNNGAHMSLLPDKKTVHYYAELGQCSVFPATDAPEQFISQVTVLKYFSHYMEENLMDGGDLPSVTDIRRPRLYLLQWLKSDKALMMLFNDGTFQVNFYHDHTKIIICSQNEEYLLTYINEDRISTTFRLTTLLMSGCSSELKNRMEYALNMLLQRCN
Assay [19] shares this target. Conditions: at 10 µM.
Assay [20] concerns the target Tyrosine-protein kinase SYK (Homo sapiens) (UniProt P43405). Conditions: at 1 µM.

Mitogen-activated protein kinase 11 (Homo sapiens), sequence (Q15759 whole entry): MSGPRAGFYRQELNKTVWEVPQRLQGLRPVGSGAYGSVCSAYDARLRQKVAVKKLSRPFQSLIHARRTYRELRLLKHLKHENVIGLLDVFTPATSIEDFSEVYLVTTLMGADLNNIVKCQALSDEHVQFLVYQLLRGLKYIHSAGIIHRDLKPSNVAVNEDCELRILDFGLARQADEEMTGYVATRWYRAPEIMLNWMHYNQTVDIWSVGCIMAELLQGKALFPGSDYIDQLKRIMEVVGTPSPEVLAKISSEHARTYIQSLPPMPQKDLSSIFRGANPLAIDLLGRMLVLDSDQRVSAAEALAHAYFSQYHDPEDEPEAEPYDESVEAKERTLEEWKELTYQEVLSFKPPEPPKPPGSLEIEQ
Serine/threonine-protein kinase 33 (Homo sapiens), sequence (Q9BYT3 whole entry, looked up): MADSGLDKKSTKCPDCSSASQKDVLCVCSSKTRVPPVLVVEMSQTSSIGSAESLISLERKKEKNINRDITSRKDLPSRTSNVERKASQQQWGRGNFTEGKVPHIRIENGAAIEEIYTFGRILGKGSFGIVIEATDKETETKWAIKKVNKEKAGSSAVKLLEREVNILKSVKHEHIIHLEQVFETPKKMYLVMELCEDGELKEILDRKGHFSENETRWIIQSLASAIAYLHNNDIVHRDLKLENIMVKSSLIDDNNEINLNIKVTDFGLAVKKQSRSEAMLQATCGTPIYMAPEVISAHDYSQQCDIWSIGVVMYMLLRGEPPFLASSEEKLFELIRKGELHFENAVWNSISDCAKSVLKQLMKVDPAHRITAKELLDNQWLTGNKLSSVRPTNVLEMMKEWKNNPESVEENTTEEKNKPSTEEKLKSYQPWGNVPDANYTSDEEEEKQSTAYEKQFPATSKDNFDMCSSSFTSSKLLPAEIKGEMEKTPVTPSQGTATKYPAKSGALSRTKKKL
Serine/threonine-protein kinase SIK1 (Homo sapiens), sequence (P57059 whole entry): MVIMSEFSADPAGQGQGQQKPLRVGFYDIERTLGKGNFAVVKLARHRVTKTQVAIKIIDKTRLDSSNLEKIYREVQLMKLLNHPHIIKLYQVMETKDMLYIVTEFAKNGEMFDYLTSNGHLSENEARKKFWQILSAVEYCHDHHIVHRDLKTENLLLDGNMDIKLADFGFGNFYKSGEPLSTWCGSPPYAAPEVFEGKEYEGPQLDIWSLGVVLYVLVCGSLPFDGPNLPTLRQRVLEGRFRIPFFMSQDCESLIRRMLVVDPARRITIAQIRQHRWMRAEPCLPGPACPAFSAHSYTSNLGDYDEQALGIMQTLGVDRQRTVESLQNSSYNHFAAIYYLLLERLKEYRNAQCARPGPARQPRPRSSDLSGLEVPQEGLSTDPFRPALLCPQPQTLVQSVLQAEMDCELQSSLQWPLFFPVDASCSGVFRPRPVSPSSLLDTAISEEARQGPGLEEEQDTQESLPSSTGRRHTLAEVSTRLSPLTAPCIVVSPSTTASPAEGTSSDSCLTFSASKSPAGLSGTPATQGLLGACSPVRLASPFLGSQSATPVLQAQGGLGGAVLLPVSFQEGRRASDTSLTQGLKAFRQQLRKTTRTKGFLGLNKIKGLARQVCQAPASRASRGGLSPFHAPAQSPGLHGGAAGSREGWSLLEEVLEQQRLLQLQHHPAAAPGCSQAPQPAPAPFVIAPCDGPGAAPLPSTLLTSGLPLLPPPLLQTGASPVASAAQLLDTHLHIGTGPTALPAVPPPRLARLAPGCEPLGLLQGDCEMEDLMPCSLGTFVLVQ
SRSF protein kinase 1 (Homo sapiens), sequence (Q96SB4 whole entry): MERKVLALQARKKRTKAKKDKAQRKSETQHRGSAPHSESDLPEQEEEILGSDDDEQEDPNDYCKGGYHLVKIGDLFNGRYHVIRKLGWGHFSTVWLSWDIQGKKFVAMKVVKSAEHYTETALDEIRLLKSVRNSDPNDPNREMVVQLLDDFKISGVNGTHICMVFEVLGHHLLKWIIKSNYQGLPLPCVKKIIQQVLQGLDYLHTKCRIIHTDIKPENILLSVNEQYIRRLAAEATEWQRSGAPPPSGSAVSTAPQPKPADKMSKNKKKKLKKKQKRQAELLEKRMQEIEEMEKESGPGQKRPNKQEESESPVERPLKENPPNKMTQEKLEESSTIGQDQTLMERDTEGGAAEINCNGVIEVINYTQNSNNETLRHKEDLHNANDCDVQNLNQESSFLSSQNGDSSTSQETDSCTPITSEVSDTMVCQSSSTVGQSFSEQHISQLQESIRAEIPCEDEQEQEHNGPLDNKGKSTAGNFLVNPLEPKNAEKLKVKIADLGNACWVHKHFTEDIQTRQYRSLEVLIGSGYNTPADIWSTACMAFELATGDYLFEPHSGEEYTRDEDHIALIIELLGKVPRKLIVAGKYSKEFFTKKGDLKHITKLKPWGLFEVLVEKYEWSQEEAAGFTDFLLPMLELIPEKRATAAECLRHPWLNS

Regarding `CNc1cc2c(Nc3cccc(Br)c3)ncnc2cn1`, the residual activity in assay [1] was 98%; in assay [2] it was 93%; in assay [3], 110%; in assay [4] it was 95%; in assay [5], 81%; in assay [6], 75%. The residual activity is 111% in assay [7]; 79% in assay [8]; 96% in assay [9]; 43% in assay [10]; 57% in assay [11]; 93% in assay [12]. The residual activity in assay [13] was 97%; in assay [14], 98%; in assay [15], 92%; in [16], 96%; in assay [17] it was 93%; in assay [18] it was 106%. Moreover, the residual activity was 89% in [19] and 117% in assay [20].
For `O=C1c2ccccc2-[n+]2ccc3c([nH]c4ccccc43)c21`, the residual activity was determined as 94% in [1]; 89% in assay [2]; 103% in assay [3]; 96% in assay [4]; 88% in assay [5]; 95% in assay [6]. The residual activity was 73% in assay [7]; 76% in assay [8]; 80% in [9]; 116% in assay [10]; 104% in [11]; 90% in assay [12]. The residual activity in assay [13] amounted to 93%; in [14], 101%; in assay [15], 87%; in assay [16], 86%; in [17], 86%; in assay [18] it was 95%. For the same molecule, the residual activity is 101% in [19] and 93% in [20].
For `Nc1nc(Nc2ccc(S(N)(=O)=O)cc2)nn1C(=S)Nc1c(F)cccc1F`, the residual activity worked out at 56% in assay [1]; 24% in assay [2]; 43% in assay [3]; 46% in assay [4]; 53% in assay [5]; 16% in assay [6]. Also, the residual activity in assay [7] is 36%; in assay [8], 6%; in assay [9] it was 40%; in assay [10], -2%; in [11] it was -2%; in assay [12], -2%. Besides, the residual activity in assay [13] is 7%; in assay [14] it was 3%; in [15], -3%; in [16], 77%; in assay [17] it was 26%; in assay [18], 71%. The residual activity in assay [19] was found to be 26%; in assay [20], 16%.
As for `Oc1c2ccccc2c2c3c(cccc13)N=N2`, the residual activity was found to be 88% in assay [1]; 79% in [2]; 96% in assay [3]; 73% in assay [4]; 60% in [5]; 24% in assay [6]. Besides, the residual activity in assay [7] worked out at 71%; in assay [8] it was 33%; in assay [9] it was 58%; in [10] it was 96%; in [11], 48%; in assay [12], 98%. For the same molecule, the residual activity in assay [13] was determined as 87%; in [14], 97%; in assay [15], 57%; in assay [16], 61%; in assay [17] it was 16%; in assay [18], 85%. Besides, in assay [19], the residual activity came to 61%.
Take `O=Nc1c(-c2c(O)[nH]c3ccccc23)[nH]c2ccccc12`: the residual activity worked out at 101% in [1]; 90% in assay [2]; 90% in [3]; 82% in [4]; 59% in assay [5]; 28% in assay [6]. Also, the residual activity in assay [7] amounted to 61%; in assay [8] it was 24%; in [9], 56%; in assay [10], 43%; in [11] it was 8%; in [12], 90%. The residual activity in [13] amounted to 66%; in assay [14], 96%; in assay [15], 67%; in assay [16], 43%; in assay [17], 8%; in [18], 97%. Also, the residual activity in [19] is 82%; in assay [20], 49%.
Take `O=C(Nc1cccc(Nc2cc(Nc3cccc(C(F)(F)F)c3)ncn2)c1)C1CC1`: the residual activity in [1] came to 92%; in assay [2], 48%; in assay [3], 107%; in assay [4], 97%; in [5], 112%; in assay [6], 85%. Also, the residual activity in [7] came out at 83%; in assay [8], 69%; in [9], 128%; in assay [10], 107%; in [11] it was 104%; in [12] it was 96%. For the same molecule, the residual activity in assay [13] is 88%; in [14], 90%; in assay [15] it was 84%; in assay [16], 99%; in assay [17], 97%; in assay [18] it was 100%. In addition, the results for the residual activity in assay [19] and in [20] were 90% and 112%, respectively.
Regarding `CC(=O)O/N=C1\C(=C2\C(=O)Nc3cc(Br)ccc32)Nc2ccccc21`, the residual activity in assay [1] came out at 94%; in assay [2], 100%; in [3], 99%; in assay [4] it was 89%; in assay [5] it was 69%; in [6], 56%. Moreover, the residual activity in [7] is 83%; in assay [8], 48%; in assay [9] it was 65%; in assay [10], 57%; in [11], 3%; in assay [12] it was 106%. Further, the residual activity was determined as 100% in assay [13]; 102% in assay [14]; 78% in assay [15]; 98% in assay [16]; 79% in [17]; 104% in assay [18]. Moreover, the residual activity is 98% in assay [19] and 80% in [20].
